Assay outcomes deposited in PubChem by National Center for Advancing Translational Sciences (NCATS).
Giardia killer: Small Molecules that selectively kill Giardia lamblia: qHTS | Giardia lamblia trophozoite viability | activity change, % at 7.66 µM, hits read low | 340,000 compounds, 0.15% hits; in the data active = activity change below about -80%; inconclusive = between about -30% and that limit;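 also: parasites exposed to compound for two days anaerobically before the ATP read; % is scaled to controls: 0 for no effect and ±100 for the full control effect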
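Trophozoites 100 cells/well + cpd; 48 hrs, 37 deg C, anaerobic. ATPLite 1-Step added, 15-30 min RT, luminescence read (ATP-based viability).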
uPA generation: qHTS for Inhibitors of Cell Surface uPA Generation | 330,000 compounds, 0.31% hits | Potency, µM (highest dose often 38.3 µM), for the others: at the top dose activity change, negative = inhibition, most hits filed as inhibitors | cell surface uPA generation assay, qHTS | AID 540303, 2011; active = well fitted inhibition curve with a large enough effect; inconclusive = small, poorly fitted or top-dose-only effect; inactive = no such curve, though single readings can be large or run the other way; tested in mouse RAW 264.7 cells; also: potency is read from the fitted curve at half-maximal effect; % is scaled to controls: 0 for no effect and ±100 for the full control effect; nearly all actives have a fitted effect of over 55% in size
TGFb inhibitor: qHTS for Inhibitors of TGF-b; 410,000 compounds, 1.2% hits; HepG2 CAGA-GFP TGF-b/SMAD3 reporter, GFP fluorescence, 18 h; TGF-beta stimulated, 500 pg/mL final; Potency, µM (titrated, usually from 46.1 µM), for inactives: at the top dose activity, negative = inhibition, most hits filed as inhibitors; AID 588855, 2011; also: potency is read from the fitted curve at half-maximal effect; % is scaled to controls: 0 for no effect and ±100 for the full control effect; nearly all actives have a fitted effect of over 65% in size
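Inhibition of TGF-beta-driven CAGA-GFP reporter expression in HEPG2 cells is measured by cellular GFP fluorescence after 18 h stimulation with 500 pg/mL recombinant TGF-beta in 1% FBS medium at 37 degrees C.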
HepG2 viability: qHTS for Inhibitors of TGF-b: Cytotox Counterscreen. Potency, µM (highest dose often 46.1 µM), for the others: top-dose activity change, negative = cytotoxicity, usual class: cytotoxic. HepG2 CAGA-GFP viability, ATP luminescence, 18 h. 410,000 compounds, 0.76% hits; also: potency is read from the fitted curve at half-maximal effect
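HepG2 CAGA-GFP cells (1000/well, DMEM with 1% FBS) received compound, then TGF-beta at 500 pg/mL final, and were incubated 18 hours at 37 degrees C. Viability was read by CellTiter-Glo luminescence. Media-only wells were set as complete cell-killing and DMSO as no toxicity.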
ATXN viability: Viability Counterscreen for Primary qHTS for Inhibitors of ATXN expression; S2 cells (HEK-293 line with an ATXN2-luciferase reporter) viability, CellTiter-Fluor protease fluorescence, 24 h; Potency, µM (doses to about 56.7 µM), most hits filed as cytotoxic; 400,000 compounds, 0.49% hits; also: potency is read from the fitted curve at half-maximal effect; nearly all actives have a fitted effect of over 40% in size
ATXN2 expr inh: Primary qHTS for Inhibitors of ATXN expression | Potency, µM (doses to about 57 µM), for the others: top-dose activity change, negative = inhibition, actives largely listed as inhibitors | HEK-293 ATXN2-luciferase reporter, luminescence, 24 h | 360,000 compounds, 0.72% hits | AID 1745845, 2022; also: potency is read from the fitted curve at half-maximal effect; % is scaled to controls: 0 for no effect and ±100 for the full control effect; nearly all actives have a fitted effect of over 55% in size
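qHTS (up to 57 uM final) was run with 24 h compound exposure of reporter cells at 37 °C. Each well was multiplexed: SteadyGlo luminescence measured ATXN2-luciferase expression after a fluorogenic Gly-Phe-AFC viability readout (25 uM final).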
Starred values were filed as active, the others as inactive; i = inactive; ? = inconclusive; nt = not tested or not shown; ! = not confirmed by another sample. Compounds with a hit are over-represented: about 2.6% of the library has one in this group of screens. Unless noted, calls follow the shape of the dose curve; as a rule, active = well fitted curve in the direction sought with a large enough effect; inconclusive = small, poorly fitted or top-dose-only effect, or another doubt; inactive = no such curve, though single readings can be large; an effect the other way counts as inactive or inconclusive.

SMILES	Giardia killer	uPA generation	TGFb inhibitor	HepG2 viability	ATXN viability	ATXN2 expr inh
O=C1CCCC(O)=C1C=NCc1ccccc1	2	7%	-10%	1%	i	4.7µM*
O=C1OCCN1C(=O)[C@H]1[C@H](c2ccc(Cl)cc2)C(c2ccc(F)cc2)=NN1c1ccc(Br)cc1	-20	-8%	-91%	-31%	nt	-10%
CN(C)[C@@H](CCOc1cccc2ccccc12)c1ccccc1	nt	nt	nt	nt	?	32µM*!
Fc1ccc(Nc2nc(NCc3ccco3)nc3nccnc23)cc1	12	nt	2%	-1%	nt	nt
CC(=O)n1cc(N(C(=O)CCl)c2ccc(Cl)cc2)c2ccccc21	14	?	?	7.9µM*	3.5µM*	nt
CCN(CC)C(=O)CSc1nnc2nnc3cc(C)ccc3n12	-17	6%	-14%	-7%	i	-17%
Cc1ccc2nc(Cl)c(/C=C/C(=O)c3ccco3)cc2c1	-7	-2%	13µM*	-28%	i	15%
O=C(CCC(=O)Nc1ccccc1Cl)NNC(=O)NC1CCCCC1	-2	7%	-18%	-18%	i	-8%
O=C(Nc1ccn(CCCNCC(c2ccccc2)c2ccccc2)c(=O)n1)OCc1ccccc1	nt	nt	16µM*	-116%	?	?
COc1cccc(N2CC(C(=O)Nc3nnc(SCC(=O)Nc4ccc(NC(C)=O)cc4)s3)CC2=O)c1 (stereo not given)	-6	0%	-17%	4%	?	-3%
C=CCn1c(SCC(N)=O)nc2ccccc2c1=O	-15	nt	-5%	-17%	nt	nt
COc1cc(/C=N/Nc2ccc(Cl)cc2)ccc1OC(=O)c1cccs1	-12	1%	-5%	-7%	i	3%
Fc1ccccc1-c1ccc(/C=N/Nc2nc3ccccc3[nH]2)o1	-28	4µM*	13µM*	-57%	i	nt
O=C(C[n+]1cccc2cccc(O)c21)c1ccc(F)cc1	nt	nt	-27%	-48%	nt	nt
COc1cccc(Cc2nc3ccccc3nc2SCC(=O)Nc2cccc(C)c2)c1	nt	nt	-3%	-9%	nt	nt
COc1ccc(/C=N/Nc2cc(C)nc(NS(=O)(=O)c3ccc(C)cc3)n2)cc1	-2	5%	13µM*	-46%	i	-4%
CCN1CCN(c2ccc(S(=O)(=O)N3CCCCC3)cc2NC(=O)Cc2ccccc2)CC1	0	-2%	-23%	-54%	i	-5%
COc1ccccc1C(=O)N1CCOc2ccc(CN3CCN(Cc4ccccn4)CC3)cc2C1	nt	nt	nt	nt	i	nt
CN(/N=C/c1ccc(O)cc1O)c1ncc(C(F)(F)F)cc1Cl	36	?	?	13µM*	?	-28%
CCOC(=O)C1CCN(c2ccc(-c3cccs3)nn2)CC1	-7	0%	4%	7.1µM*	i	9%
O=C(NCC1CC1)c1ccc2c3n(nc2c1)-c1ccc(Cl)cc1CO3	-4	?	?	-28%	?	-20%
CC(=O)Nc1cc(C(=O)N2CCSCC2)cc2ncn(CCc3ccccn3)c12	nt	nt	nt	nt	i	nt
CCCCCCCCOC(=O)c1c(CSC(=N)N)n(C)c2cc(Br)c(OC(C)=O)cc12	-4	?	?	11µM*	32µM*	nt
COc1ccc2c(c1)-c1nc(-n3ncc(C(=O)NCc4cccc(C)n4)c3C3CC3)ncc1CC2	nt	nt	nt	nt	i	nt
Cc1cc(C(C)(C)C)ccc1OCCCCN1CCCC1	-10	-2%	-26%	-29%	i	-14%
SMILES	Giardia killer	uPA generation	TGFb inhibitor	HepG2 viability	ATXN viability	ATXN2 expr inh
Cn1ccc2cc(-c3ccc4ncnc(NCc5cccs5)c4c3)ccc21	6	7.9µM*	?	-25%	?	?
CCc1ccc(Nc2nc(N)nc(CSc3nc4ccccc4s3)n2)cc1	-1	2%	?	7.9µM*!	?	-35%
C[C@@H]1CN([C@H](C)CO)C(=O)c2c(c3ccccc3n2C)-c2ccccc2CO[C@H]1CN(C)Cc1ccc(C(F)(F)F)cc1	nt	nt	?	20µM*	28µM*	?
O=[N+]([O-])c1c(NCCCO)cc(SCc2ccco2)c2nonc12	7	-10%	11µM*	-55%	nt	0%
CCS(=O)(=O)c1ncc(Cl)c(C(=O)NCc2ccc(OC)cc2)n1	nt	nt	3.2µM*	5.6µM*	nt	nt
CCC(=O)NC(c1ccco1)c1cc(Br)c2cccnc2c1O (stereo not given)	nt	nt	4µM*	-18%	?	5µM*
O=C(Nc1c(Cl)ccc2nsnc12)c1ccc(Br)o1	nt	nt	-2%	-19%	i	nt
CCOc1cc2c(c3c1C(c1ccccc1)N(S(=O)(=O)c1ccc(C)cc1)C3)C(=O)C=CC2=O (stereo not given)	nt	nt	?	8.9µM*	6.3µM*	?
CC(=O)N1CCc2c(sc(NC(=O)c3ccc4c(c3)OCCO4)c2C#N)C1	-21	7.9µM*	-17%	-14%	i	-24%
O=C(/C=C/c1cccc2ccccc12)c1ccncc1	?	-6%	11µM*	11µM*	i	?
COc1ccc(OCCN2CCC(C(=O)NC(c3ccc(F)cc3)c3ccc4ccccc4n3)CC2)cc1 (stereo not given)	nt	nt	20µM*	11µM*	?	?
Cc1ccc(C(=O)Nc2cccc(C(F)(F)F)c2)cc1Nc1cnccn1	8	1%	?	-36%	i	0%
COC(C/C=C\[C@H](O)COCc1ccccc1)OC	19	-3%	-5%	17%	i	0%
COc1cccc(CSc2nc3ccccc3[nH]2)c1	-13	8.9µM*	3%	-17%	i	50%
COc1cc(OC)c(NC2=CC(=O)C(=O)c3ccccc32)cc1Cl	10	?	?	0%	18µM*	nt
CCN(Cc1ccccc1)S(=O)(=O)c1ccc(C(=O)N(CCCN(C)C)c2nc3cc(C)cc(C)c3s2)cc1	-29	-6%	?	i	25µM*	?
COc1ccc(-c2ccnc(-n3ncc(C(=O)NC(C)(C)CO)c3C3CC3)n2)cc1F	nt	nt	nt	nt	i	nt
CC(C)(C)OC(=O)NCCCCCNC(=O)c1[nH]cnc1C(=O)N[C@@H](CCCCNC(=O)OC(C)(C)C)C(=O)OC(C)(C)C	3	0%	?	3%	?	?
COc1ccc(CN2CCOc3ccc(C(O)c4cccnc4)cc3C2)c(F)c1 (stereo not given)	nt	nt	nt	nt	i	nt
COc1cccc(C(=O)Nc2ccc3ccccc3c2)c1	-26	-3%	1%	1%	i	51%
CCOc1cc(CNC2CCCC2)cc(Cl)c1OCc1ccc(F)cc1	12	-15%	?	11µM*	28µM*	22µM*
S=C1NC[C@H](c2ccccc2)N1CCCCC1CCCCC1	-25	16%	18µM*	11µM*	?	?
CC(OC(=O)C1=COCCO1)C(=O)Nc1ccc(Oc2ccccc2)cc1 (stereo not given)	-12	4%	-7%	-9%	i	1%
